Substitutions are numbered along the chain they refer to. The full ranking holds about 5,800 sequences; the median of “enrichment r” is about 0.54, and the highest 2% start at about 16. This is one part of a sample in which the highest values are shown more often than they occur.
B1: chr15:34983303:34983404:-|CDS|ENSG00000198146|msi1|FALSE|unique (ssRNA)
RNA: GGGAGUUCUACAGUCCGACGAUCGCUGAAAACAAUUUAAAAAUGCUAAAGAUUCAACAGUGUGUGGUAGCCAACAAACUACCUAGAAACAGGCCAUAUGUUUGCAAUAUUUGUUUUAAGCACUUUGAAACACCAUCAAAAUUACAACAGAGGAUUGAGCAUCA
B2: ENSG00000160710:stop:overlap|stop_codon|ENSG00000160710|stop_codon|NA|stop_codon (ssRNA)
RNA: GGGAGUUCUACAGUCCGACGAUCGCUAUGGGAACUGGAUUAGCAAACCCCAGGAGGAAAAGAACUUUUAUCUCUGCCCAGUAUAGUAUGCUCCAGUGACAGAUGGAUUAGGGUGUGUCAUACUAGGGUGUGAGAGAGGUAGGUCAACAGAGGAUUGAGCAUCA
B3: chr5:128187618:128187661:+|3pUTR|ENSG00000064651|msi1_unk|FALSE|overlapping (ssRNA)
RNA: GGGAGUUCUACAGUCCGACGAUCUCCUUUAUAAGUCAUUAAAAUAAUGUUUCAUCAAAUGGUUAAAUGGACCACUGGUUUCUUAGAGAAAUGUUUUUAGGCUUAAUUCAUUCAAUUGUCAAGUACACUUAGUCUUAAUACACUCAACAGAGGAUUGAGCAUCA
B4: chr10:52765379:52768136:-|three_prime_utr|ENSG00000165471|control|control|control (ssRNA)
RNA: GGGAGUUCUACAGUCCGACGAUCUUGUUCCUUUUGUGGGCAAUCACUAAAAAUGAUCACUAACAGCACCAACAAAGCAAUAAUAGUAGUAGUAGUAGUUAGCAGCAGCAGUAGUAGUCAUGCUAAUUAUAUAAUAUUUUUAAUCAACAGAGGAUUGAGCAUCA
B5: chr6:149410404:149410522:+|3pUTR|ENSG00000055208|unk|FALSE|bound_elsewhere (ssRNA)
RNA: GGGAGUUCUACAGUCCGACGAUCUUAUAUUUCUAUAUGUAUAGUGUAAUAGCCUUUUGUUAACUAAUUUUCUUUUUUCCUUUUAGUAAUUAAGCACGAUCAUGUCCCUUUUUAAGCCUUACCUGAGAGGAACAAUGCCUUAAACAACAGAGGAUUGAGCAUCA
B6: ENSG00000198589:be:win_9201|3pUTR|ENSG00000198589|bound_else_gene|NA|bound_elsewhere_windowed (ssRNA)
RNA: GGGAGUUCUACAGUCCGACGAUCACCAUUUUUUCCUGAUCUGUCAUCUUCAUAGCACAACAAAACGAAAUGAUGGAAAUGCUCUUGAGCUCACAACAUUUGUUUUUCUUUUAAAGUAAAUGCAAGUACCAAAGCUCACUACUGCAACAGAGGAUUGAGCAUCA
B7: chr6:149410404:149410522:+|3pUTR|ENSG00000055208|unk|total|mutant (ssRNA)
RNA: B5 RNA with U41C, A42C, U49C, A50C, U83C, A84C
B8: ENSG00000198589:be:win_9151|3pUTR|ENSG00000198589|bound_else_gene|NA|bound_elsewhere_windowed (ssRNA)
RNA: GGGAGUUCUACAGUCCGACGAUCAUUGUGUGGUUAGCACAAGGAAUCUAAUUUAUAGCAAGUGUGAAAUAGUUACCAUUUUUUCCUGAUCUGUCAUCUUCAUAGCACAACAAAACGAAAUGAUGGAAAUGCUCUUGAGCUCACCAACAGAGGAUUGAGCAUCA
B9: chr3:112140897:112141281:-|three_prime_utr|ENSG00000172139|control|control|control (ssRNA)
RNA: GGGAGUUCUACAGUCCGACGAUCACUUUUUGCAAAAUUUCCUUGAUUUAAAAUAUUUGUUAUUUUAAAUAUACAAAACAUUUUAGAAAAUCUUAGAGUAAAUUUUAGUCUUAAAGCCAGAAAAUAAGUUUAUAGCCAUCUAGACAACAGAGGAUUGAGCAUCA
B10: ENSG00000198589:be:win_9101|3pUTR|ENSG00000198589|bound_else_gene|NA|bound_elsewhere_windowed (ssRNA)
RNA: GGGAGUUCUACAGUCCGACGAUCUUCAAGCAUGUUUUAGACCUAGAAAAGUAUGGUUUGGGGGAGGCUAUUUUAUUGUGUGGUUAGCACAAGGAAUCUAAUUUAUAGCAAGUGUGAAAUAGUUACCAUUUUUUCCUGAUCUGUCAACAGAGGAUUGAGCAUCA
B11: chr12:89590234:89590335:-|3pUTR|ENSG00000070961|msi1|FALSE|bound_elsewhere (ssRNA)
RNA: GGGAGUUCUACAGUCCGACGAUCUUUGCCUACAAUUUACCUUGUUAAAUAUUGUAGAUAAAUUGCUAAUACUAAUAGCCAAAUAGAUAACACUAAUGCUUUGUUUAAAAAAACGAAAAAAACAAAACAAAACAAAAAAACAUGCAACAGAGGAUUGAGCAUCA
B12: chr2:15946816:15946917:+|3pUTR|ENSG00000134323|unk|FALSE|unique (ssRNA)
RNA: GGGAGUUCUACAGUCCGACGAUCUAUAUGCCUUUUUCCUAGCCUGUUUCUUCCUGUUAAUGUAUUUGUUCAUGUUUGGUGCAUAGAACUGGGUAAAUGCAAAGUUCUGUGUUUAAUUUCUUCAAAAUGUAUAUAUUUAGUGCUCAACAGAGGAUUGAGCAUCA
B13: chr11:118750849:118750950:-|3pUTR|ENSG00000110367|msi1|total|mutant (ssRNA)
RNA: GGGAGUUCUACAGUCCGACGAUCAUUCCCGAAAGUACUUUGGCCUCGUGCUGCCGAGAGCAGAUUUCUAUGGUACCCUGUGUCCGUAAAGGGGCCCAGAAAUCUGGGAUGUACUGUUUGCUGCCACACUGUCUCAUCCCGUACCAACAGAGGAUUGAGCAUCA
B14: chr10:32033860:32033975:-|CDS|ENSG00000170759|unk|FALSE|unique (ssRNA)
RNA: GGGAGUUCUACAGUCCGACGAUCCACAGUGGAUAAAGAUAUUACUCUUACCAAUGAUAAACCAGCAACCGCAAUUGGAGUUAUAGGAAAUUUUACUGAUGCUGAAAGAAGAAAGUGUGAAGAAGAAAUUGCUAAAUUAUACAACAACAGAGGAUUGAGCAUCA

Molecular target: MSI1 full-length (mouse, UniProt Q61474 1-362)
Sequence (Q61474 whole entry): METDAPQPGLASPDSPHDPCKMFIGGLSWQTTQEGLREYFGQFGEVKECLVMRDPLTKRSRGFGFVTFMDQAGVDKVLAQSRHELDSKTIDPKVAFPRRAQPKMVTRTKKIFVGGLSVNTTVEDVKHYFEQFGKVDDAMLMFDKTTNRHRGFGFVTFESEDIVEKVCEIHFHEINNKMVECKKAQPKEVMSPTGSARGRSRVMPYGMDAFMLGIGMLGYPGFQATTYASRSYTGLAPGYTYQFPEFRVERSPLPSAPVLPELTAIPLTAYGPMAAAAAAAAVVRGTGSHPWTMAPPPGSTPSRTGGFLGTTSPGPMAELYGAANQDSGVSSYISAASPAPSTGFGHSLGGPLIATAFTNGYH
Experiment: nsRBNS (natural sequence RNA bind-n-seq); RBNS binding buffer (assumed for nsRBNS): 25 mM Tris pH 7.5, 150 mM KCl, 3 mM MgCl2, 0.01% Triton X-100, 500 ug/ml BSA, 20 U/ml SUPERase-In, 4 C; UNK is unkempt and MSI1 is Musashi-1; names of the RNAs are library labels; protein concentration not given here; high values mean tight binding

Binder | binding signal [enrichment R]
B1 | 0.421
B2 | 1.25
B3 | 15.5
B4 | 83.7
B5 | 30.1
B6 | 0.392
B7 | 11.2
B8 | 33.5
B9 | 14.9
B10 | 7.83
B11 | 1.67
B12 | 6.12
B13 | 0.539
B14 | 1.59

Reference: article PMC12136788
